Assay results published in PubChem BioAssay (NCI).
This is part of a sample that, as a whole, favours compounds with a hit. Of some 79,000 tested, about 15% had one in any assay. A number with no mark means an inactive call. Active and inactive are the calls of the source. No stated cut-off is given here; in the data, active means growth inhibition above about 70%; inactive means the rest.

How the values were obtained:
[1] = NCI Yeast Anticancer Drug Screen. Data for the rad50 strain (AID 155);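 further: 0% = growth of vehicle-only cultures of the same strain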; conditions: S. cerevisiae rad50 strain growth inhibition; at 50.0 µM; hits give high values
Summary of the method: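 Genetically altered yeast (DNA repair pathway); compound treatment; growth inhibition vs vehicle ctrl.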

[2] = NCI Yeast Anticancer Drug Screen. Data for the mec2-1 strain (AID 157); conditions: S. cerevisiae mec2-1 strain, at 50.0 µM, hits give high values
Summary of the method: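 Readout is yeast growth inhibition, normalised to vehicle-treated controls, in the mec2-1 strain exposed to compound.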

[3] = NCI Yeast Anticancer Drug Screen. Data for the sgs1 mgt1 strain (AID 161);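 further: 0% = growth of cultures given vehicle only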; conditions: S. cerevisiae sgs1 mgt1 strain, at 50.0 µM, hits give high values
Summary of the method: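 This yeast growth screen uses a strain with defined DNA-repair lesions; compound-treated growth is compared with vehicle-treated growth.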

[4] = NCI Yeast Anticancer Drug Screen. Data for the cln2 rad14 strain (AID 165);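 further: 0% = growth equal to vehicle treated cultures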; conditions: S. cerevisiae cln2 rad14 strain, at 50.0 µM, hits give high values
Summary of the method: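 Relative to vehicle controls, growth inhibition of compound-treated cln2 rad14 yeast was recorded.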

[5] = NCI Yeast Anticancer Drug Screen. Data for the bub3 strain (AID 167); conditions: S. cerevisiae bub3 mutant strain, at 50.0 µM, hits give high values
Summary of the method: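 Yeast carrying a defined mutation is treated with each compound, and growth is compared with that of vehicle-exposed cells to give inhibition.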

[6] = NCI Yeast Anticancer Drug Screen. Data for the mlh1 rad18 strain (AID 175); conditions: S. cerevisiae mlh1 rad18 strain growth inhibition; at 50.0 µM; hits give high values
Summary of the method: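 Test agents were incubated with a yeast strain of defined genotype (DNA damage repair defect). Inhibition of growth was derived by comparison with vehicle-exposed cultures.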

Compound | growth inhibition [1] | growth inhibition [2] | growth inhibition [3] | growth inhibition [4] | growth inhibition [5] | growth inhibition [6] [%]
O=C(O)c1ccc(O)cn1 | -4.8% | -7.05% | 2.55% | 6.7% | 3.3% | 
Cc1onc(-c2ccccc2Cl)c1-c1nc2ccccc2c(=O)o1 | 94.1% (active) | 97% (active) | 98.5% (active) | 93.2% (active) | 96.8% (active) | 
CCCCc1c2c(nc3c1CCC/C3=C\c1ccccc1)C(=O)CCC2 | 15.8% | 9.1% | 3.2% | 12.2% | 30.6% | 
O=C(NC(=S)Nc1cccc(Cl)c1)c1ccccc1 | 15.9% | 26.5% | 33.3% | -7.3% | 46.2% | 
CC(NC(CC12CC3CC(CC(C3)C1)C2)C(N)=O)c1ccccc1 (stereo not drawn) | -17.8% | -20.8% | -2.3% | 14.1% | 15.3% | 
CNC(=O)n1cnc(N)n1 (tested in a mixture with another compound) | -13.2% | 8.2% | 16.7% | -25.3% | -10.9% | 
Nc1ccc(S(=O)(=O)Nc2nc(CN3CCCCC3)cs2)cc1 | 7.25% | -2.5% | 3.3% | -38.5% | -1.4% | 
OC1c2ccccc2OC2(N3CCCC3)CCCCC12 (stereo not drawn) | -5.6% | -29.9% | -13.2% | -15.7% | -26.4% | 
CCCc1ncc(C[n+]2ccccc2C)c(N)n1 | 11.8% | -15.1% | 23.2% | 25.4% | 10.7% | 
CCOC(=O)CNCc1cccc(Cl)c1 | 5.15% | 28.4% | 15.4% | -0.8% | 28.1% | 
CN(C)c1ccccc1CCCCCBr | 8.35% | 5.5% | 5.5% | -37.1% | -6.7% | 
O=c1[nH]c(=O)n(C2CC(O)C(CO)O2)cc1OCC1CCCCC1 (stereo not drawn) | -33.9% | -4.8% | -13.3% | 1.85% | -14.4% | 
Cc1ccc(NC(=O)NCCCCCCNC(=O)Nc2ccc(C)cc2)cc1 | -7.05% | -13% | -7.95% | -9.05% | -14.4% | 
Nc1cccc(=O)[nH]1 | 6.3% | -10.2% | -0.05% | 3.7% | 9.45% | 
CCCCC(=O)c1cc2ccccc2c2ccccc12 | -3.7% | -20.4% | 0.2% | -11.1% | 10.5% | 
CCCCCC1=CC(=O)C=C(OC)C12C(=O)Oc1cc(O)c(C(=O)O)c(CCCCC)c12 (stereo not drawn) | 32.4% | 37% | 28.2% | 48.4% | 18.6% | 
CC(=O)Nc1ccc(C(F)(F)F)cc1 | -5.2% | -7.75% | -15.8% | -3.15% | -7.7% | 
O=C(OCc1ccc(Cl)cc1Cl)OCc1ccc(Cl)cc1Cl | 7.55% | -0.9% | -3.7% | -31.7% | 19.2% | 
O=C(O)C(Sc1ccccc1)c1ccccc1 (stereo not drawn) | 0.8% | -8.2% | -0.05% | -32.4% | -21.9% | 
CC(C)(C)C(=O)Oc1ccc(/C=C/C(=O)c2ccc(OC(=O)C(C)(C)C)cc2)cc1 | -5.45% | -20.9% | -28% | -20.9% | -22.9% | 
COCCCCCOC | 5.55% | -14.8% | -3.4% | 6.6% | 12.3% | 
CCOC(=O)C(=CNC(=S)Nc1ccc(OCC)cc1)C(=O)OCC | -9.75% | -24.5% | -7.85% | -16.3% | 11.5% | 

Compound | growth inhibition [1] | growth inhibition [2] | growth inhibition [3] | growth inhibition [4] | growth inhibition [5] | growth inhibition [6] [%]
Nc1cc(Cc2ccccc2)ccc1O | 42.5% | 25.8% | 58.8% | 18.8% | 31.2% | 
CN(CC(=O)O)C(=N)N | -8.3% | -11.8% | -19.9% | -2.75% | -24.6% | 
NC(=O)NC(=O)c1ccccc1 | -10.4% | -15.2% | -10.2% | -9.25% | 3.55% | 
CCC1(CC)C(=O)C(CC)(CC)C1=O | 44.5% | 28.1% | 38% | 20.9% | 39.1% | 
O=S(=O)(O)c1ccccc1O | -0.1% | -3.35% | -2.75% | -44.4% | -19.9% | 
COc1cc(C2NCCC(c3ccccc3)(c3ccccc3)N2)cc(OC)c1OC (stereo not drawn) | -30.9% | -4.65% | 5.25% | 4.55% | -7.6% | 
COc1ccc2c(c1)CCCN2c1ccc(N=C(N)N)cc1 | 2.95% | -6.35% | -1.75% | -17.8% | 27.9% | 
CCOC(=O)c1c(C#N)c2cnn(-c3ccccc3)c2n2cccc12 | 14.1% | 9.8% | -2.25% | -64.2% | -8.25% | 
CC1=NN(C(=O)c2ccccc2)C(=O)C1N=Nc1ccc([N+](=O)[O-])cc1 (stereo not drawn) | -3.3% | -5.5% | -2.5% | -10.8% | 0% | 
CC1(C)N=C(N)N=C(N)N1c1cccc(OCCCOc2ccc([N+](=O)[O-])cc2)c1 | -31.9% | -23.6% | -17.1% | -44.9% | -7.8% | 
COc1ccc(-c2nc(N)nc3c2CN(CCCC(=O)O)C3=O)cc1 | -4.65% | 30.3% | -4.25% | -30.8% | 9.3% | 
COCCOCCOCCC(=O)NC1CC2CCC1(C)C2(C)C (stereo not drawn) | -10.5% | -1.85% | 8.2% | -16.7% | 23.7% | 
CCOc1c(N=Nc2ccc(Br)cc2)c(C)nn1C(N)=S | -4.5% | 33.9% | 26.1% | -0.3% | 31.2% | 
O=C(O)CCC1COc2ccccc2O1 (stereo not drawn) | -12.2% | -8.35% | 0.8% | -9.5% | -14% | 
O=C(O)CCCc1ccc(N(CCO)CCO)cc1 | 5.3% | 2.55% | -3.1% | 18% | 8.05% | 
CC1=NN(c2ccccc2)C(N)C1 (stereo not drawn) | 17.7% | 17.7% | 23.3% | 11.5% | 25.4% | 
CCCC(=O)OCC1OC(n2cc(F)c(=O)[nH]c2=O)C(F)C1OC(=O)CCC (stereo not drawn) | -1.45% | 15.1% | -5.8% | -13.9% | -2.6% | 
CCCc1cc(=O)oc2c(C=O)c(O)cc(O)c12 | 37.9% | 24.7% | 20.6% | 9.6% | 19.7% | 
Cc1ccc([N+](=O)[O-])cc1NC(=O)C(=O)C1CCC2=C(Sc3ccccc3N2)C1=O (stereo not drawn) | 0.5% | -16.9% | -9.45% | -17.9% | -0.4% | -5.85
Cc1cccc(NC(=O)/C=C/c2ccc(N(CCC#N)CCC#N)cc2C)c1 | 9.15% | 7.25% | -6% | 6.6% | 40.4% | 19.9
Cc1ccccc1NC(=O)NN | -32.1% | -24.1% | -31.4% | 10.8% | -16.6% | -5.35
